# hERG WT inh: blocks the wildtype human KCNH2 potassium channel; Q12809; AID 720551; actives 0.37% (n = 340,000); activity change, % at 1.84 µM; U2OS, BacMam KCNH2, thallium flux FluxOr; active compounds read low;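 active = maximum activity change below -70%; inconclusive = maximum activity change between -70% and -50%; inactive = maximum activity change above -50%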; also: % is scaled to controls: 0 for no effect and ±100 for the full control effect
#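 U2OS cells were transduced with wild-type KCNH2 virus (2.03 x 10^8 / mL) for 4 h at room temperature, then cultured overnight at 37 C. Thallium flux was read with FluxOr dye. Rate constants were normalized to DMSO controls.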
# ALOX12 inh: blocks human arachidonate 12S-lipoxygenase; P18054; Potency, µM (doses to about 108 µM), inactives show at the highest dose activity change, negative = inhibition, actives largely listed as inhibitors; purified 12hLO, xylenol orange hydroperoxide absorbance; actives 1.1% (n = 580,000); also: potency is read from the fitted curve at half-maximal effect; % is scaled to controls: 0 for no effect and ±100 for the full control effect
# Target sequence (P18054 whole entry, looked up): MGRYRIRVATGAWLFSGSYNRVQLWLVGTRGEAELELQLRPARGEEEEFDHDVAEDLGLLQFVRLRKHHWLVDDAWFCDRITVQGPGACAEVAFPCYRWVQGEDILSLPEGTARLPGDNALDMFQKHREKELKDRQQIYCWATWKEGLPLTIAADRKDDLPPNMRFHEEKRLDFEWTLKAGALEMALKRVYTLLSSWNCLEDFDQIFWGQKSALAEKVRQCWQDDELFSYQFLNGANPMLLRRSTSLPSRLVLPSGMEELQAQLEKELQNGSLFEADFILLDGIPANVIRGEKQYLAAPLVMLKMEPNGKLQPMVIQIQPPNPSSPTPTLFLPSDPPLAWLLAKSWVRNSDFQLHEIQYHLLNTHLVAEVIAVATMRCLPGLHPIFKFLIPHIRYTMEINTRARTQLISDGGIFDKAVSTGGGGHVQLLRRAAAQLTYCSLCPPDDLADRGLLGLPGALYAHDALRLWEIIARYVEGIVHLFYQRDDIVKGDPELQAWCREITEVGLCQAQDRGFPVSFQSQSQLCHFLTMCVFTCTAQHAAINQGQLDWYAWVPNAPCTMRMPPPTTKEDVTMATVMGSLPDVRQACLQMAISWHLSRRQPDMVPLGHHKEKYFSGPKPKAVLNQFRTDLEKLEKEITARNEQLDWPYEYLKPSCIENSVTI
#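 Hydroperoxide product was detected by ferrous iron/xylenol orange as the 573 to 405 nm absorbance ratio. Arachidonic acid at 40 uM (final) was turned over for 30 min at room temperature by 150 nM human 12hLO, pH 7.0 Hepes buffer, after 15 min compound preincubation.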
# ClpP mod: qHTS Assay for Activators of ClpP. ATP-dependent Clp protease proteolytic subunit (Bacillus subtilis (strain 168)), P80244. Potency, µM (top dose mostly 57.5 µM), for the others: top-dose activity change, negative = active. purified B. subtilis ClpP, FRET peptide cleavage, 20 min. actives 1.9% (n = 340,000); active = well fitted falling curve with a large enough effect; inconclusive = small, poorly fitted or top-dose-only effect; inactive = no such curve, though single readings can be large or run the other way; also: potency is read from the fitted curve at half-maximal effect; the source files actives as falling curves though it sought activators and does not explain the sign; nearly all actives have a fitted effect of over 65% in size
# Target sequence (P80244 whole entry, looked up): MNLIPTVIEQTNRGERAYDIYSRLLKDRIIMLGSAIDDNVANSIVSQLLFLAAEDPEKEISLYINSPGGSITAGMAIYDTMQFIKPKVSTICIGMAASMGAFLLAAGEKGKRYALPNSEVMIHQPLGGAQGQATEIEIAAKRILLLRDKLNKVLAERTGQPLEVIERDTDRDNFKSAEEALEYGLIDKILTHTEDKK
#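 Purified B. subtilis ClpP, 10 microg/mL final in Tris/HCl pH8 with KCl, BSA, glycerol and Tween-20, cleaved an Abz/nitrotyrosine-quenched decapeptide. Fluorescence (ex 320, em 430) was read at 0 and 20 min at room temperature. Delta was normalized to 5.8 microM ADEP and DMSO/no-enzyme controls.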
# LDHA inh: LDHA (human) enzyme inhibition. P00338. purified LDHA, NADH/diaphorase-resazurin fluorescence; active compounds read low. activity change, % (values are at about 110 or 230 µM). actives 0.15% (n = 480,000). AID 1347041; in the data active = activity change below about -30%; inconclusive = mostly about -25% to -30%;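 also: plate controls were DMSO wells for no effect and wells without enzyme for full effect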
#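 Remaining NADH was detected by diaphorase (0.133 mg/mL) converting 37 µM resazurin to fluorescent resorufin, read at 0 and 20 minutes. The preceding 5-minute room-temperature reaction used 2 nM LDHA, 0.2 mM sodium pyruvate and 0.06 mM NADH at pH 7.4.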
# KCNH2 3.1 inh: KCNH2 3.1 (human) potassium channel inhibition. U2OS KCNH2 3.1, thallium flux FluxOr; active compounds read low. activity change, % (tested at about 1.8 µM). actives 0.95% (n = 340,000);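 active = maximum activity change below -70%; inconclusive = maximum activity change from -70% to -50%; inactive = maximum activity change above -50%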;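 also: thallium influx rate constant from kinetic fluorescence after stimulation buffer; % is scaled to controls: 0 for no effect and ±100 for the full control effect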
#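 Steps: virus added to U2OS suspension (4 h, RT, dark); medium with 10% FBS added, cells plated, 37 C overnight; FluxOr/Red40 loading buffer 45 min RT; stimulation buffer, 2 min kinetic read; rate constant normalized.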
# Chronic BCR inh: blocks chronic active B-cell receptor signaling; Potency, µM (doses to about 46.1 µM), inactives show at the highest dose activity change, negative = inhibition, actives largely listed as inhibitors; actives 0.05% (n = 340,000); ABC-DLBCL IkBa-CBG/CBR reporter, luminescence ratio, 4 h; active = well fitted inhibition curve with a large enough effect in the signal ratio, with a control signal flat, not every such curve was filed as active; inconclusive = small, poorly fitted or top-dose-only effect, or effect the other way, or a change in a side signal; the % refers to the signal ratio;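 also: potency is read from the fitted curve at half-maximal effect; plate controls were basal doxycycline-induced cells for no effect and cells given 10 µM MG132 for full effect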
#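 TMD8 human ABC-DLBCL cells with doxycycline-inducible IκBα–green luciferase fusion and unfused red luciferase, in 0.5% FBS medium; compounds up to 46 uM, 4 h at 37C. Green/red luminescence ratio, filter-overlap corrected, fitted to concentration-response curves.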
# ClpP validation: Bacillus subtilis ClpP inhibition, validated hit. shares compounds with ClpP mod. Potency, µM (series often up to 57.5 µM), for inactives: at the top dose activity change, negative = inhibition, most hits filed as inhibitors. AID 743245. actives 40% (n = 470). purified B. subtilis ClpP, FRET-FV substrate cleavage, 20 min; also: potency is read from the fitted curve at half-maximal effect; % is scaled to controls: 0 for no effect and ±100 for the full control effect; nearly all actives have a fitted effect of over 70% in size
# * = called active by the depositor; ? = inconclusive; . = no result shown; [ ] = remark or other dose. This is a sample that favours compounds with a hit; in the whole collection about 3% have one here. Unless noted, calls follow the shape of the dose curve; as a rule, active = well fitted curve in the direction sought with a large enough effect; inconclusive = small, poorly fitted or top-dose-only effect, or another doubt; inactive = no such curve, though single readings can be large; an effect the other way counts as inactive or inconclusive.
SMILES,hERG WT inh,ALOX12 inh,ClpP mod,LDHA inh,KCNH2 3.1 inh,Chronic BCR inh,ClpP validation
Cc1ccc(C)c2[nH]c(=O)c(CN(CCCN(C)C)C(=O)NCc3ccccc3)cc12,1.7,132.6%,3.55µM*,-1.6,2.2,-3.3%,?
CCc1ccc2[nH]c(C(=O)Nc3ccc(C)c(F)c3)cc2c1,1.1,-22.6%,22.5%,-2.0,14.3,6.4%,5.8%
Cc1nc2c(C(=O)NCc3ccccc3Cl)cnn2c(C)c1Cc1c(F)cccc1Cl,.,-18.2%,-27.4%,-0.3,.,?,.
CN1CCN(C(=O)CCn2c(-c3ccccc3)cc3ccccc32)CC1,.,7.6%,.,-1.0,.,.,.
c1nc2n(n1)C1=C(CCCC1)C1(CCCCC1)N2,2.3,2.4%,10µM*,-0.9,9.0,5.2%,-1.3%
O=C(c1ccc(Cl)cc1)N1CC2(CCN(CC3CC3)C2)Cc2ccccc21 (stereo not drawn),.,11.0%[6.33 µM],.,.,.,.,.
Cn1c(=O)c2c(-c3ccc(Cl)cc3)n(Cc3ccc(Cl)cc3)cc2n(C)c1=O,.,?,10µM*,-10.1,.,.,38.5µM*
CCN(CC(=O)Nc1cc(C)c(Cl)cc1OC)CC(=O)NC1CCS(=O)(=O)C1 (stereo not drawn),-1.8,0.0%,.,-1.2,1.1,2.1%,.
COc1ccc2nc(NC(=O)c3ccc(-n4nc(C)cc4C)cc3)sc2c1,10.0,275.9%,-103.5%,-8.0,-4.9,-1.3%,27.3µM*
CCOc1ccc(/C(O)=C2\C(=O)C(=O)NC2c2ccc(Cl)cc2)cc1 (stereo not drawn),.,?,.,10.2,.,.,.
CCCc1cc(=O)oc2cc(C)cc(OCc3nn[nH]n3)c12,-3.1,-18.2%,8.91µM*,-14.9,1.9,17.6%,34.3µM*
O=C(Nc1cccc(-c2cn3cccnc3n2)c1)c1ccc(Br)o1,17.3,-7.6%,3.55µM*,-6.5,-49.8,-6.2%,2.73µM*
CCc1ccc2c(CN3CCCC3c3ccc(OC)cc3)cc(=O)oc2c1 (stereo not drawn),.,?,.,4.1,.,.,.
Oc1ccc(Cl)cc1C=NCc1cccc(C(F)(F)F)c1,.,?,.,-0.2,.,.,.
Cc1nn(-c2ccccn2)c2c1-c1nc(N)ncc1CC2,-2.2,70.9%,10µM*,3.6,-2.0,-1.2%,17.2µM*
C=CCn1c(N2CCC(C(N)=O)CC2)nc2c1c(=O)n(C)c(=O)n2C,.,16.4%,.,1.6,.,.,.
O=c1[nH]c(CSc2nnc(-c3ccccc3)n2-c2ccccc2)nc2ccccc12,-4.0,-2.7%,0.1%,4.3,7.7,?,.
Cc1c(CCC(=O)NCc2ccc3c(c2)OCO3)c(=O)oc2c(C)c(O)ccc12,.,-29.9%,.,0.7,.,.,.
COc1ccccc1NC(=O)Cn1cnc2c(cnn2-c2ccc(C)c(C)c2)c1=O,-9.4,-6.4%,36.0%,-3.6,-10.0,2.5%,-29.8%
COC(=O)c1sc(=S)n(-c2ccc(C(C)C)cc2)c1N,.,?,.,5.1,.,.,.
COc1ccc(NC(=O)c2cc(-c3ccc(C)cc3)on2)cc1OC,-6.7,2.8%,?,-4.5,-31.8,1.9%,.
CCCCNc1nc(-c2c(N)n(CCC)c(=O)n(C)c2=O)cs1,.,-45.8%,.,3.9,.,.,.
CC(NC(=S)NC1CCCCC1)c1ccccc1 (stereo not drawn),?,-12.7%,0.1%,0.1,-4.3,2.6%,.
O=C(O)c1cccc(N2C(=O)C=CC2=O)c1,-8.7,-21.3%,-3.4%,-3.0,14.3,.,.
N#Cc1nc(-c2ccccc2Cl)oc1NCc1ccccc1Cl,.,-11.1%,.,-3.5,.,.,.
SMILES,hERG WT inh,ALOX12 inh,ClpP mod,LDHA inh,KCNH2 3.1 inh,Chronic BCR inh,ClpP validation
CC(C)CCNC(=O)c1cc(-c2ccco2)nc2ccccc12,-5.5,?,3.98µM*,-6.7,10.6,20.5%,6.85µM*
CCONC(=O)C(C)Oc1cccc(C)c1C (stereo not drawn),.,-11.5%,.,-11.5,.,.,.
Cc1cc(C)c2c(CC(=O)Nc3c(C(=O)Nc4ccc(Cl)cc4)oc4ccccc34)coc2c1,.,-14.9%,7.94µM*,-1.6,.,.,-23.4%
Cc1cc(=O)oc2cc(OCc3cc4c(cc3Cl)OCO4)ccc12,-1.1,-23.0%,108.8%,-5.5,2.0,7.3%,?
Cc1ccc(Cn2ccc(NC(=O)c3nn(C)cc3Cl)n2)cc1,2.6,17.3%,91.4%,-3.6,.,-16.1%,-0.8%
COc1ccc(OC)c(C2CC(=O)N3CN(c4ccccc4F)CSC3=C2C#N)c1 (stereo not drawn),0.6,?,1.6%,5.9,0.3,-4.7%,.
CCN(CC(=O)Nc1c(F)cccc1F)C(=O)Cc1csc(-c2ccc(OC)c(OC)c2)n1,-8.4,1.8%,3.16µM*,-8.7,9.1,-5.0%,12.2µM*
CCOC(=O)c1cc2cc(F)ccc2[nH]1,.,-12.7%,.,-12.0,.,.,.
O=[N+]([O-])c1ccc(O)c2ncccc12,-12.2,?,-0.5%,6.6,-1.4,?,.
CC(C)COc1ccc(C(=O)Nc2cc(S(=O)(=O)N3CCOCC3)ccc2N2CCCC2)cc1,9.5,35.2%,47.5%,-2.8,-2.7,?,-11.4%
O=C(CNC(=O)c1cccc(F)c1)NC1CC1,5.1,10.7%,3.55µM*,-1.1,-3.1,1.4%,-0.7%
CC(NC(=O)CSc1nnnn1-c1ccc(O)cc1)c1ccc2c(c1)CCCC2 (stereo not drawn),.,-24.3%,.,-7.3,.,.,.
CCN(C(=O)c1cc2ccc(OC)cc2[nH]1)C1CCCCC1,.,-19.5%,.,-21.2,.,.,.
CCCC(=O)Nc1cc(-c2nc3ncccc3o2)ccc1C,2.8,2.6%,3.16µM*,-11.0,14.1,?,24.3µM*
COCCn1c(=O)c2c(nc(-n3nc(C)c(C)c3C)n2Cc2ccccc2F)n(C)c1=O,.,-24.6%,.,2.6,.,.,.
Cc1ccn2c(Nc3ccc4c(c3)OCO4)c(-c3ccc(N(C)C)cc3)nc2c1,.,?,4.3%,8.0,.,.,.
Cc1ccn2c(Nc3ccc4c(c3)OCO4)c(-c3ccc(Cl)cc3)nc2c1,.,-1.9%,3.98µM*,0.0,.,.,-21.9%
Clc1ccc2nc3ccccn3c2c1,2.7,0.0%,2.51µM*,-3.5,-3.6,1.3%,?
CC(=O)Nc1ccc(NC(=S)NC(NC(=O)C(C)(C)C)C(Cl)(Cl)Cl)cc1 (stereo not drawn),.,?,.,-2.8,.,.,.
Cn1c(C(=O)NCCC2=CCCCC2)cc2c(=O)n3ccccc3nc21,0.3,-7.2%,7.94µM*,-7.2,34.7,0.8%,-15.8%
COc1ccc2[nH]c(=O)c(CN(C(=O)c3ccco3)C(C)C)cc2c1,1.3,?,.,-9.5,-2.3,-9.3%,.
